Where “and” joins values, the source holds several entries; their conditions need not be identical. Identical values can stand only once. Inconclusive results are not listed. A structure can be active in one record and inactive in another. Calls of active or inactive are those of the source. Unless noted, the call rests on the fitted dose curve; in most records, active means well fitted curve in the direction sought with a large enough effect in the repeat runs; inconclusive means weak or mixed curves; inactive means no such curve, though single readings can be large; an effect the other way counts as inactive or inconclusive.
Legend:
[1] = qHTS assay to identify small molecule antagonists of the estrogen related receptor (ERR) signaling pathway from Tox21 library - cell viability counter screen (AID 1224834); further: nearly all actives have a fitted effect of over 30% in size
Method in brief: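 ERR cells, 2,000/well; 6 h settle at 37 C/5% CO2; pin-tool compound transfer in DMSO; 17.5 h at 37 C; CellTiter-Fluor, 30 min; fluorescence intensity.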

[2] = molecular target: Luciferin 4-monooxygenase (Photinus pyralis) (UniProt P08659); assay: qHTS assay to identify small molecule inhibitors of firefly luciferase (AID 1224835); further: nearly all actives have a fitted effect of over 25% in size; further: potency means the concentration at half of the fitted maximal effect
Chain of Luciferin 4-monooxygenase (Photinus pyralis) (P08659 whole entry, looked up): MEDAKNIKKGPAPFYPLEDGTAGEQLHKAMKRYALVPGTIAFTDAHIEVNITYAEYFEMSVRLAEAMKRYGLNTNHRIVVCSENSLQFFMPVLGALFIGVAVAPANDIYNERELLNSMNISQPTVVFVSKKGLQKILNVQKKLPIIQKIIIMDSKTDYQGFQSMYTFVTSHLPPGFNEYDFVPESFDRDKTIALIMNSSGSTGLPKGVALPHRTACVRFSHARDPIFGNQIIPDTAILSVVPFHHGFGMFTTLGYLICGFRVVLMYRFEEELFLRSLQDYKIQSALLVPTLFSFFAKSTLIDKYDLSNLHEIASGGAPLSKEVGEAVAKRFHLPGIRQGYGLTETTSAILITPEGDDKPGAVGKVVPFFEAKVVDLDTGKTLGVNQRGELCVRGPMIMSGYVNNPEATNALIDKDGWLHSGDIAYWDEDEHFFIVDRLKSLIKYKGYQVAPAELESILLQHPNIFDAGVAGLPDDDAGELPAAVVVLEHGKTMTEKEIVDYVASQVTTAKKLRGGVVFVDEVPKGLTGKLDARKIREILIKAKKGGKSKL
Method in brief: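 Inhibition of purified Photinus luciferase is measured by luminescence. Substrate levels (D-luciferin, ATP) sit at their KM values. Each compound is tested in a concentration series.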

[3] = qHTS assay to identify small molecule agonists of the constitutive androstane receptor (CAR) signaling pathway - cell viability counter screen (AID 1224836); further: nearly all actives have a fitted effect of over 45% in size
Method in brief: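 Cell viability multiplexed with the CAR agonist screen: CellTiter-Fluor fluorescence after 23 hr at 37 C. HepG2-CYP2B6-hCAR cells got compounds at 15 concentrations with PK11195 at 0.75 uM final.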

[4] = qHTS assay to identify small molecule antagonists of the constitutive androstane receptor (CAR) signaling pathway - cell viability counter screen (AID 1224837); further: nearly all actives have a fitted effect of over 45% in size
Method in brief: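 Viability was measured with CellTiter-Fluor in a HepG2 line carrying stably transfected hCAR and a CYP2B6-2.2kb construct. Cells were exposed for 23 hr at 37 C to 15 compound concentrations with 50 nM CITCO as agonist.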

[5] = molecular target: Nuclear receptor subfamily 1 group I member 3 (Homo sapiens) (UniProt Q14994); assay: qHTS assay to identify small molecule antagonists of the constitutive androstane receptor (CAR) signaling pathway (AID 1224838);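 further: HepG2 cells stably expressing hCAR with CYP2B6 luciferase reporter stimulated by CITCO; nearly all actives have a fitted effect of over 40% in size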
Chain of Nuclear receptor subfamily 1 group I member 3 (Homo sapiens) (Q14994 whole entry, looked up): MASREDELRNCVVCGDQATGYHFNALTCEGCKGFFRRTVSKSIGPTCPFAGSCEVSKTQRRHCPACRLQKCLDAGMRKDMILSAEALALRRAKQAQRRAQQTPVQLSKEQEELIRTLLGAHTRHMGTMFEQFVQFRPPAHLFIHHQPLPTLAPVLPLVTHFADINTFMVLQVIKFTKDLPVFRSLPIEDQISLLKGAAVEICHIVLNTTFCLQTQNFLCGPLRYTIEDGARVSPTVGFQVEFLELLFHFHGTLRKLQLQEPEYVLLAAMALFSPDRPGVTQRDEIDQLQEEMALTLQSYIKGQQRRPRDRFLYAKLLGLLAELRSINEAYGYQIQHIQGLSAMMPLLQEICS
Method in brief: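 Antagonist mode used CITCO at a final 50 nM to activate CAR in human hepatoma HepG2 cells carrying stable hCAR and a 2.2 kb CYP2B6 promoter-luciferase construct. Compounds were tested at 15 concentrations over 24 h, with luminescence as the end point.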

[6] = molecular target: Nuclear receptor subfamily 1 group I member 3 (Homo sapiens) (UniProt Q14994); assay: qHTS assay to identify small molecule agonists of the constitutive androstane receptor (CAR) signaling pathway (AID 1224839); further: nearly all actives have a fitted effect of over 15% in size; further: potency means the concentration at half of the fitted maximal effect
Method in brief: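 Luminescent ONE-Glo read-out after 24 hr, 37 C exposure of double-stable HepG2-CYP2B6-hCAR reporter cells to a 15-point compound series, in the presence of 0.75 uM PK11195 (final).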

[7] = qHTS assay to identify small molecule antagonists of the estrogen related receptor signaling pathway with the pleiotropic PPARgamma coactivator (PGC) from Tox21 10K library - cell viability counter screen (AID 1224840; active means well fitted cell-killing curve with a large enough effect in the repeat runs, not every such curve was filed as active; further: nearly all actives have a fitted effect of over 40% in size)
Method in brief: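 Multiplexed viability counter screen in the PGC/ERR cell line: cells treated with DMSO-dissolved compounds for 17.5 hours at 37 C, then viability measured as CellTiter-Fluor fluorescence.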

[8] = qHTS assay to identify small molecule antagonists of the estrogen related receptor signaling pathway with the pleiotropic PPARgamma coactivator (PGC) from Tox21 10K library (AID 1224841; call rule not given here; further: actives are mostly falling curves and most rising ones were filed inactive; nearly all actives have a fitted effect of over 50% in size; further: potency means the concentration at half of the fitted maximal effect)
Method in brief: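 Steps: plate 2,000 PGC/ERR cells per well; incubate 6 h at 37 C with 5% CO2; transfer compounds from DMSO stocks by pin tool; incubate 18 h at 37 C; add One-Glo; measure luminescence 30 min later.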

[9] = qHTS assay to identify small molecule agonists of the estrogen related receptor signaling pathway with the pleiotropic PPARgamma coactivator (PGC) from Tox21 10K library (AID 1224842); further: nearly all actives have a fitted effect of over 15% in size; further: potency means the concentration at half of the fitted maximal effect
Method in brief: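 Luminescence from One-Glo (30 min, room temperature) measured after PGC/ERR cells had 18 h at 37 C with pinned compound (23 nL in DMSO). Cells had been seeded at 2,000 per well and pre-incubated 6 h.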

[10] = molecular target: Thyrotropin receptor (Homo sapiens) (UniProt P16473); assay: qHTS assay to identify small molecule agonists of the thyroid stimulating hormone receptor (TSHR) signaling pathway (AID 1224843; calls by dose curve; further: nearly all actives have a fitted effect of over 45% in size)
Chain of Thyrotropin receptor (Homo sapiens) (P16473 whole entry, looked up): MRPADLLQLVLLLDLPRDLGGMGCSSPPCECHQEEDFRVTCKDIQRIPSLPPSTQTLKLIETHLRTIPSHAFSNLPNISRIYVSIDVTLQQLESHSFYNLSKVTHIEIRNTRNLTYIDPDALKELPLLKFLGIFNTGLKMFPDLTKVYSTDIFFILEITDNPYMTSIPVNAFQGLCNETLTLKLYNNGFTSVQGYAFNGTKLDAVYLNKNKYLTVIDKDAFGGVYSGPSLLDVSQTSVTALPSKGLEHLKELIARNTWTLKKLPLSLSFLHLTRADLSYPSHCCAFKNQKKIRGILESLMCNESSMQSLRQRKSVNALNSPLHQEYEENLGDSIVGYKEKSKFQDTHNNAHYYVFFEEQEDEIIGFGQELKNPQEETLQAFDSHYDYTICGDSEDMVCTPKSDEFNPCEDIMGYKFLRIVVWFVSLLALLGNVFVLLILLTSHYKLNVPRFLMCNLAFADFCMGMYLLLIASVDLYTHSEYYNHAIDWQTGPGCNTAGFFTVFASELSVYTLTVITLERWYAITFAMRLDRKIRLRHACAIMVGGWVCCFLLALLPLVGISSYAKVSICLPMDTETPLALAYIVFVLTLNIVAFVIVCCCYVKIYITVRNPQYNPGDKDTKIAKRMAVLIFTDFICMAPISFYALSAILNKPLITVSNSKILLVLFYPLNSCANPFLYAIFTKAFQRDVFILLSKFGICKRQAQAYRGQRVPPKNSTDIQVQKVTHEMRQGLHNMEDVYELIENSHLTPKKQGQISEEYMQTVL
Method in brief: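 Agonist activity read as cAMP rise via d2/cryptate HTRF competition, 1 h room-temperature detection, in HEK293 cells expressing TSHR. Fifteen-point titrations, each run in triplicate, with a 30 min room-temperature incubation beforehand.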

[11] = qHTS assay to identify small molecule agonists of the hypoxia (HIF-1) signaling pathway - cell viability counter screen (AID 1224844; calls by dose curve; further: nearly all actives have a fitted effect of over 50% in size; further: potency means the concentration at half of the fitted maximal effect)
Method in brief: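 Cytotoxicity was measured in parallel with the HRE-driven beta-lactamase readout: after 17 hrs of compound exposure at 37C, HRE-bla ME-180 cells received CellTiter-Glo and luminescence was recorded 30 min later.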

[12] = qHTS assay to identify small molecule agonists of H2AX (AID 1224845; active means well fitted activation curve with a large enough effect in the signal ratio in the repeat runs, not every such curve was filed as active; the % refers to the signal ratio)
Method in brief: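 Phospho-H2AX Ser139 measured by HTRF (ex 320 nm; em 665 and 620 nm) after 24 hr antibody incubation. Compounds, 15 concentrations, 0.76% DMSO, were applied to CHO-K1 cells for 3hr at 37C before lysis.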

[13] = qHTS assay to identify small molecule agonists of H2AX - cell viability counter screen (AID 1224847; calls by dose curve;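 further: wild-type CHO-K1 cells; top concentration of the series differs between compounds; nearly all actives have a fitted effect of over 30% in size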)
Method in brief: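 Counter-screen for viability: CellTiter-Glo ATP luminescence read after 3 h compound treatment (15-point titration, 0.76% DMSO final) of CHO-K1 cells at 37C, with 30 min room-temperature reagent incubation.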

[14] = qHTS assay to identify small molecule antagonists of the estrogen related receptor (ERR) signaling pathway from Tox21 library (AID 1224848); further: nearly all actives have a fitted effect of over 50% in size; further: potency means the concentration at half of the fitted maximal effect
Method in brief: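 Luciferase luminescence (ONE-Glo, 30 min room temperature) was the read-out. Cells of the NTP-supplied ERR line, 2,000 per well, were given 6 h at 37 C before compound addition in DMSO and 18 h exposure at 37 C.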

[15] = qHTS RealTime-Glo MT Cell Viability Assay in HepG2 cells - 24 hour (AID 1224867); further: nearly all actives have a fitted effect of over 50% in size
Method in brief: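 qHTS, HepG2, 600 cells/well, RealTime-Glo (NanoLuc + prosubstrate) added with cells; 5 h preincubation; DMSO compound addition; 37 C; luminescence at 0/8/16/24/32/40 h.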

[16] = qHTS RealTime-Glo MT Cell Viability Assay in HEK293 cells - 32 hour (AID 1224868); further: nearly all actives have a fitted effect of over 50% in size; further: potency means the concentration at half of the fitted maximal effect
Method in brief: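 Assay medium contained NanoLuc luciferase plus cell-permeant prosubstrate, added with HEK293 cells at 600 cells/well. After 5 h at 37 C/5% CO2 compounds were added; plates stayed at 37 C for 40 h with serial luminescence reads.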

[17] = A CellTox Green Cytotoxicity Assay to monitor cytotoxicity in HEK293 cells - 0 hour (AID 1224869); further: nearly all actives have a fitted effect of over 50% in size
Method in brief: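 Cells (HEK293, 600/well) and dye reagent are dispensed together. After 5 h at 37 C, 23 nL compound is pinned in. Plates stay at 37 C for 40 h with fluorescence read at 0h, 8h, 16h, 24h, 32h and 40h.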

[18] = qHTS assay to identify small molecule agonists of the estrogen related receptor signaling pathway with the pleiotropic PPARgamma coactivator (PGC) (AID 1224823)
Method in brief: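 Luminescence from One-Glo reagent (30 min, room temperature) was read after 18 h compound treatment at 37 C of PGC/ERR cells plated 6 h beforehand; compounds delivered in DMSO by pin tool.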

[19] = qHTS assay to identify small molecule agonists of the hypoxia (HIF-1) signaling pathway (AID 1224846; active means well fitted activation curve with a large enough effect in the signal ratio in the repeat runs, not every such curve was filed as active; the % refers to the signal ratio)
Method in brief: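 Compounds from the Tox21 10K library, dissolved in DMSO, are tested for induction of a hypoxia response element–controlled beta-lactamase reporter in ME-180 cells. Exposure lasts 17 hrs at 37C after a 5 hr settling period, followed by CCF4-AM FRET substrate.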

[20] = qHTS assay to identify small molecule agonists of the estrogen related receptor (ERR) signaling pathway from Tox21 library (AID 1224849; calls by dose curve; further: nearly all actives have a fitted effect of over 15% in size); settings: ERR reporter cell line, ONE-Glo luciferase, 18 h; at 92.4 µM (top of the series)
Method in brief: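 Cells carrying the ERR reporter were plated and allowed to settle for 6 h, exposed to library compounds for 18 h at 37 C, then lysed with ONE-Glo and luminescence measured.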
On the % scale 0 is the no-effect control and ±100 the full control effect.

ClC1=C(Cl)C(Cl)(Cl)C(Cl)=C1Cl
active: Potency [11] 11 µM and 6.17 µM | Potency [16] 39.1 µM
inactive: Potency [1] | Potency [2] | Potency [3] | Potency [4] | Potency [5] | Potency [6] | Potency [7] | Potency [8] | Potency [9] | Potency [10] | Potency [12] | Potency [13] | Potency [14] | Potency [15] | Potency [17]

CC#C[C@]1(O)CC[C@H]2[C@@H]3CCC4=CC(=O)CCC4=C3[C@@H](c3ccc(N(C)C)cc3)C[C@@]21C
active: Potency [8] 21.7 µM and 29.8 µM | Potency [14] 26.6 µM | Potency [16] 49 µM
inactive: Potency [18] | Potency [2] | Potency [5] | Potency [6] | Potency [7] | Potency [9] | Potency [10] | Potency [11] | outcome [19] | Potency [13] | Potency [15] | Potency [17]

CCCCCCC(C)(C)S
inactive: Potency [1] | Potency [2] | Potency [3] | Potency [4] | Potency [5] | Potency [6] | Potency [7] | Potency [10] | Potency [11] | Potency [12] | outcome [19] | Potency [13] | Potency [15] | Potency [16] | Potency [17]

CC(=O)CCc1ccccc1
inactive: Potency [1] | Potency [2] | Potency [3] | Potency [5] | Potency [6] | Potency [7] | Potency [8] | Potency [9] | Potency [10] | Potency [11] | Potency [12] | outcome [19] | Potency [13] | Potency [14] | activity change, positive = activation [20] 1.01% and -0.812% | Potency [15] | Potency [16] | Potency [17]

C=C(C)C(=O)OCCCCCCCCCCCC
inactive: Potency [1] | Potency [2] | Potency [3] | Potency [4] | Potency [5] | Potency [6] | Potency [7] | Potency [8] | Potency [9] | Potency [10] | Potency [11] | Potency [12] | outcome [19] | Potency [13] | Potency [14] | activity change, positive = activation [20] 5.32% and 1.41% | Potency [15] | Potency [16] | Potency [17]

CCCCC(CC)COC(C)=O (configuration not stated)
inactive: Potency [1] | Potency [2] | Potency [3] | Potency [4] | Potency [5] | Potency [6] | Potency [7] | Potency [8] | Potency [9] | Potency [10] | Potency [11] | outcome [19] | Potency [13] | Potency [14] | Potency [15] | Potency [16] | Potency [17]

Cn1c([N+](=O)[O-])cnc1COC(N)=O
inactive: Potency [1] | Potency [2] | Potency [3] | Potency [4] | Potency [5] | Potency [6] | Potency [7] | Potency [8] | Potency [9] | Potency [11] | Potency [12] | Potency [13] | Potency [14] | Potency [15] | Potency [16] | Potency [17]

COC(=O)c1ccccc1O
63.5 µM (active) and inactive: Potency [2]
21.7 µM (active) and inactive: Potency [9]
19.3% (active) and 7.16% (inactive): activity change, positive = activation [20]
inactive: Potency [1] | Potency [3] | Potency [4] | Potency [7] | Potency [8] | Potency [10] | Potency [11] | outcome [19] | Potency [13] | Potency [14] | Potency [15] | Potency [16] | Potency [17]

CN(CCOc1ccc(CC2SC(=O)NC2=O)cc1)c1ccccn1 (configuration not stated)
70.6 µM (active) and inactive: Potency [2]
inactive: Potency [1] | Potency [3] | Potency [4] | Potency [5] | Potency [6] | Potency [7] | Potency [10] | Potency [11] | Potency [12] | outcome [19] | Potency [13] | Potency [15] | Potency [16] | Potency [17]

CCCCOCCO
inactive: Potency [1] | Potency [2] | Potency [3] | Potency [4] | Potency [5] | Potency [6] | Potency [7] | Potency [8] | Potency [9] | Potency [10] | Potency [11] | Potency [12] | outcome [19] | Potency [13] | Potency [14] | activity change, positive = activation [20] 5.31% and -0.958% | Potency [15] | Potency [16] | Potency [17]

O=[N+]([O-])C(CO)(CO)CO
inactive: Potency [1] | Potency [2] | Potency [3] | Potency [4] | Potency [7] | Potency [8] | Potency [9] | Potency [10] | Potency [11] | outcome [19] | Potency [13] | Potency [14] | Potency [15] | Potency [16] | Potency [17]

O=C(O)c1ccc([N+](=O)[O-])cc1
inactive: Potency [1] | Potency [2] | Potency [3] | Potency [4] | Potency [5] | Potency [6] | Potency [7] | Potency [11] | Potency [12] | outcome [19] | Potency [13] | Potency [15] | Potency [16] | Potency [17]

CS(=O)(=O)Nc1ccc([N+](=O)[O-])cc1Oc1ccccc1
active: Potency [14] 38.6 µM
inactive: Potency [18] | Potency [4] | Potency [5] | Potency [6] | Potency [8] | Potency [9] | Potency [10] | Potency [11] | Potency [13] | Potency [15] | Potency [16] | Potency [17]

CCCCOCCOCCOC(=O)CCCCC(=O)OCCOCCOCCCC
inactive: Potency [1] | Potency [2] | Potency [3] | Potency [4] | Potency [5] | Potency [6] | Potency [7] | Potency [11] | Potency [12] | outcome [19] | Potency [13] | Potency [15] | Potency [16] | Potency [17]

Oc1ccc(OCc2ccccc2)cc1
inactive: Potency [1] | Potency [3] | Potency [4] | Potency [5] | Potency [7] | Potency [10] | Potency [11] | outcome [19] | Potency [13] | Potency [15] | Potency [17]
active: Potency [2] 31.1 µM and 17.4 µM | Potency [6] 23.8 µM
1.07 µM (active) and inactive: Potency [16]

Reference: PubChem BioAssay (Tox21)
